Assay results: PubChem BioAssay AID588398 (Broad Institute, 2011)
Screen size: about 1,200 compounds; about 110 (9.2%) were called active. Roughly 8% stayed inconclusive and do not appear here.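 How the source made its calls: active means pathway reporter half-maximal dose under half the control reporter's, or control reporter unaffected while pathway reporter is inhibited; inconclusive means either signal flat at 30 to 70% inhibition or poorly fitted; inactive means the rest.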 Not all results are given here. Where a call stands in place of a potency, no number is given. Potency and affinity values are given separately.

Assay: LMP1 TES1 pathway selectivity over dsRED control – imaging, HEK293T, dual-color eGFP/dsRED, cherry-picks, selectivity assay for LMP1 NF-kB inhibitor project, dose response (AID 588398)
Settings: 48 h; HEK293T Tet-On dsRED counter-screen channel, at 19.5 µM (top of the series)
With `COc1ccc(C=C2OC(=O)C(C(C)=O)=C2O)cc1` the outcome was “inactive”.
For `COc1ccc(-c2[nH]ncc2/C=N\NS(=O)(=O)c2ccc(Cl)cc2)cc1`, the outcome was “inactive”.
In the case of `Cc1ccc(CCNC(=O)Cc2ccc(NC3=NC4CS(=O)(=O)CC4S3)cc2)cc1` (stereo not drawn), the outcome is reported as “inactive”.
For `O=C(NN1C(=O)C2C3C=CC(C4CC34)C2C1=O)c1cccc(Cl)c1` (stereo not drawn), the outcome was “inactive”.
With `CCc1ccccc1NC(=O)COC(=O)c1c(C)nsc1NC` the outcome was “inactive”.
With `Oc1c(N=NC(=S)Nc2ccccc2F)c2ccccc2n1Cc1ccccc1Cl` the outcome was “inactive”.
With `O=c1cc(Cl)nc2ccccn12` the outcome was “inactive”.
For `COc1ccc(-c2cc(C(=O)N3CCCC3)no2)cc1`, the outcome was “inactive”.
In the case of `COc1ccc(CNC(=O)N2[C@H]3CC[C@@H]2C=C(c2ccc(F)cc2OCc2ccccc2)C3)cc1OC`, the outcome is reported as “inactive”.
In the case of `COc1cc(C(=O)Oc2ccccc2/C=N/NC(=O)c2ccc(C)c(Cl)c2)cc(OC)c1OC`, the outcome is reported as “inactive”.
In the case of `CCCC(=O)NCCCc1nc2ccccc2[nH]1`, the outcome is reported as “inactive”.
For `O=C(Nc1nc(-c2ccccn2)cs1)c1ccc(Cl)s1`, the outcome was “inactive”.
In the case of `O=C(c1ccccc1)C(CCC(CN1CCOCC1)C(=O)c1ccccc1)CN1CCOCC1` (stereo not drawn), the outcome is reported as “inactive”.
With `COc1ccc(C(=O)NCCN2CCOCC2)cc1[N+](=O)[O-]` the outcome was “inactive”.
With `CCON1C(=O)C2(CCCCC2)C(=O)C12C=CCCC2` (stereo not drawn) the outcome was “inactive”.
In the case of `COc1cc(N(C)C)c([N+](=O)[O-])cc1C(=O)N1CCN(Cc2ccccc2)CC1`, the outcome is reported as “inactive”.
In the case of `CC1CCN(C(=O)/C(=C\c2cccs2)NC(=O)c2ccccc2)CC1`, the outcome is reported as “inactive”.
For `CCn1c(NC(=O)c2ccc(C)cc2)c2ccccc2nc1=O`, the outcome was “inactive”.
In the case of `COc1ccc2cc(-c3cc(C(=O)OCC(=O)Nc4c(C)n(C)n(-c5ccccc5)c4=O)c4ccccc4n3)ccc2c1`, the outcome is reported as “inactive”.
For `COc1ccc(N2Cc3ccccc3C2=O)cc1`, the outcome was “inactive”.
For `O=C(NCc1ccccc1Cl)C1CCCN1S(=O)(=O)c1ccc(F)cc1` (stereo not drawn), the outcome was “inactive”.
With `CCc1cc(C(=O)Nc2ncccc2O)sc1C` the outcome was “inactive”.
With `O=C(Nc1ncccc1O)c1ccc(S(=O)(=O)NCc2ccco2)cc1` the outcome was “inactive”.
For `COCCn1c(SCC(=O)N2CCc3ccccc32)nc2c(c1=O)SC(C)C2` (stereo not drawn), the outcome was “inactive”.
In the case of `COc1ccc(-c2csc3ncnc(NCCCO)c23)cc1`, the outcome is reported as “inactive”.
For `COc1ccc(-c2oc3ncnc(NCCN4CCOCC4)c3c2-c2ccc(OC)cc2)cc1`, the outcome was “inactive”.
In the case of `COc1ccc(-c2cc(C(F)(F)F)n3nc(C(=O)N4CCOCC4)nc3n2)cc1`, the outcome is reported as “inactive”.
For `Cc1ccccc1C(=O)N1CCN(c2ccc(NC(=O)CSc3ccc(Cl)cc3)cc2)CC1`, the outcome was “inactive”.
For `CN(Cc1ccccc1)c1nc(N)c([N+](=O)[O-])c(NCc2ccccc2)n1`, the outcome was “inactive”.
With `CCC(C)Nc1nc(-c2ccccn2)nc2ccccc12` (stereo not drawn) the outcome was “inactive”.
With `Cc1ccc(C)c(S(=O)(=O)N2CCN(CC(=O)N3CCc4ccccc4C3)CC2)c1` the outcome was “inactive”.
In the case of `CCOc1ccc(OCC(=O)Nc2nccs2)cc1`, the outcome is reported as “inactive”.
For `O=C(c1ccc(COc2ccccc2Cl)o1)N1CCCC1`, the outcome was “inactive”.
With `Cc1cc(C)n2nc(CC(=O)NC3CCCCCC3)nc2n1` the outcome was “inactive”.
In the case of `CCOC(=O)c1cn2nc(N3CCCCC3)ccc2n1`, the outcome is reported as “inactive”.
For `COc1ccc(CCC(=O)Nc2ccc(C)c([N+](=O)[O-])c2)cc1`, the outcome was “inactive”.
With `O=C(C=C1SCCS1)/C=C/c1ccco1` the outcome was “inactive”.
In the case of `Cc1ccccc1Cn1c(O)c(N=NC(=S)Nc2ccccc2F)c2ccccc21`, the outcome is reported as “inactive”.
For `CCc1ccc(C(=O)COC(=O)c2cccc(N3C(=O)c4c(C)nc5ccccc5c4C3=O)c2)cc1`, the outcome was “inactive”.
In the case of `COc1cc(/C=N/NC(=S)Nc2cccc(C(=O)O)c2)ccc1O`, the outcome is reported as “inactive”.
With `O=C(Nc1ccc(C(=O)N2CCOCC2)cc1)Nc1cccc(C(F)(F)F)c1` the outcome was “inactive”.
In the case of `O=C(NC1=NCCS1)c1cc2ccccc2o1`, the outcome is reported as “inactive”.
In the case of `COc1cc2c(cc1OC)-c1cc(Nc3ccc4c(c3)OCCO4)nc(=O)n1CC2`, the outcome is reported as “inactive”.
With `COc1ccccc1-n1c(-c2ccccc2)n[nH]c1=S` the outcome was “inactive”.
For `COc1ccc(N/N=C/c2c(C(=O)O)ccc3ccccc23)cc1`, the outcome was “inactive”.
With `COc1ccc(/C(CC2OC(=O)c3ccccc32)=N\NC(N)=O)cc1` (stereo not drawn) the outcome was “inactive”.
In the case of `COc1ccccc1C=NN=Cc1ccccc1O`, the outcome is reported as “inactive”.
In the case of `O=C(Nc1ccc(F)c(F)c1)C1CCCCC1`, the outcome is reported as “inactive”.
For `CC[C@]1(C(=O)OC)[C@H]2C(=O)N(Cc3ccccc3)C(=O)[C@H]2[C@H]2CN=C(SCc3ccc(Cl)cc3)N21`, the outcome was “inactive”.
In the case of `CCCSc1ccc([C@@H]2[C@H]3C(=O)N(C)C(=O)[C@H]3[C@]3(C(=O)OC)CCCN23)cc1OC`, the outcome is reported as “inactive”.
With `COc1ccc(-n2c(C)c(C(C)=O)c3cc(OC(C)=O)ccc32)cc1` the outcome was “inactive”.
In the case of `O=C(C1CCCCC1)N1CCN(c2ccnc3cc(Cl)ccc23)CC1`, the outcome is reported as “inactive”.
With `COc1ccc(S(=O)(=O)N2CCC(C(=O)NC3CC3)CC2)cc1OC` the outcome was “inactive”.
With `C[n+]1c2n(c3ccccc31)N=C(c1cc(C(C)(C)C)c(O)c(C(C)(C)C)c1)CS2` the outcome was “inactive”.
In the case of `CC(=NNc1nc2ccccc2s1)c1ncccn1`, the outcome is reported as “inactive”.
In the case of `CC(=NNc1nc2ccccc2o1)c1ncccn1`, the outcome is reported as “inactive”.
In the case of `Brc1cccc(-c2cnco2)c1`, the outcome is reported as “inactive”.
With `COc1ccc(NC(=O)Cn2nnc(C(=O)NCc3ccccc3)c2N)c(OC)c1` the outcome was “inactive”.
In the case of `COc1ccccc1NC(=O)C(=O)N/N=C(\C)CC(=O)Nc1ccccc1C(F)(F)F`, the outcome is reported as “inactive”.
In the case of `COC(=O)c1cccc(COC(=O)c2ccccc2NC(=O)c2ccco2)c1`, the outcome is reported as “inactive”.
For `Cn1c(=O)c2c(nc(NCc3ccco3)n2C/C=C/c2ccccc2)n(C)c1=O`, the outcome was “inactive”.
For `O=C(CCS(=O)(=O)c1ccccc1)Nc1nccs1`, the outcome was “inactive”.
In the case of `Oc1c(N=NC(=S)Nc2ccccc2F)c2ccccc2n1Cc1cccc(Cl)c1`, the outcome is reported as “inactive”.
With `CCCCCCNC(=O)O[C@]12C[C@@H](C(=O)OC)[C@@H](C(=O)OC)C[C@@]1(O)CN(S(=O)(=O)c1ccc(C)cc1)C2` the outcome was “inactive”.
For `CCN1CCN(Cc2ccc(NC(=O)c3ccc(C)c(NC(=O)c4ccno4)c3)cc2C(F)(F)F)CC1`, the outcome was “inactive”.
In the case of `Oc1c(N=NC(=S)Nc2ccccc2F)c2ccccc2n1Cc1ccc(F)cc1`, the outcome is reported as “inactive”.
For `CCCN(CC)c1ncnc2[nH]ncc12`, the outcome was “inactive”.
For `Cc1ccccc1-n1nc(C)c2cc(C(=O)NC3CC3)sc21`, the outcome was “inactive”.
With `Cc1ccc(N2C(=O)c3ccccc3C2Nc2cccnc2)nc1` (stereo not drawn) the outcome was “inactive”.
For `O=C(c1ccc(C#CC2(O)CCCCC2)cc1)N1CCN(C(c2ccccc2)c2ccccc2)CC1`, the outcome was “inactive”.
In the case of `COc1ccc(C(c2c(C)n(C)n(-c3ccccc3)c2=O)c2c(C)n(C)n(-c3ccccc3)c2=O)c(OC)c1OC`, the outcome is reported as “inactive”.
With `Cc1ccccc1C(=O)NC(=S)Nc1ccc(N2CCN(C(=O)c3ccccc3)CC2)cc1` the outcome was “inactive”.
In the case of `O=C(N/N=C/c1c(O)ccc2ccccc12)c1cccnc1`, the outcome is reported as “inactive”.
With `COc1cccc(/C=N\NC(=O)c2ccc(C)nc2)c1` the outcome was “inactive”.
For `CC(CN1CCCCC1)OC(=O)c1ccc2c(c1)OCO2` (stereo not drawn), the outcome was “inactive”.
In the case of `N=C1S/C(=C\c2ccccc2)C(=O)N1c1ccc(F)cc1`, the outcome is reported as “inactive”.
In the case of `CN(C)S(=O)(=O)c1cccc(NC(=O)c2n[nH]c(=O)c3ccccc23)c1`, the outcome is reported as “inactive”.
In the case of `CCOc1ccc(-c2cc(C(=O)N/N=C/c3ccc(O)cc3)c3ccccc3n2)cc1`, the outcome is reported as “inactive”.
In the case of `Cc1c(NC(=O)c2cc(-c3cccs3)nc3ccccc23)c(=O)n(-c2ccccc2)n1C`, the outcome is reported as “inactive”.
For `Cc1ccc(-c2cc(C(=O)N/N=C/C=C/c3ccco3)c3ccccc3n2)cc1C`, the outcome was “inactive”.
With `O=[N+]([O-])c1cccc(-c2ccc(/C=N/Nc3nc(N4CCCCC4)nc(N4CCCCC4)n3)o2)c1` the outcome was “inactive”.
In the case of `O=C(COC(=O)c1ccc(S(=O)(=O)NCc2ccco2)cc1)Nc1ccc(Cl)cn1`, the outcome is reported as “inactive”.
With `CCOC(=O)/C=C(\C)Sc1cc(=O)oc2ccccc12` the outcome was “inactive”.
In the case of `COc1ccc([C@H]2N[C@]3(CCCN(Cc4ccco4)C3=O)[C@H]3C(=O)N(Cc4ccccc4)C(=O)[C@@H]23)cc1`, the outcome is reported as “inactive”.
With `Cc1ccc(NC(=O)NNS(=O)(=O)c2ccc(Br)cc2)cc1` the outcome was “inactive”.
In the case of `CCN(Cc1ccncc1)C(=O)CCc1ccccc1`, the outcome is reported as “inactive”.
With `Cc1c(/C(O)=C2/C(=O)C(=O)N(CCN3CCOCC3)C2c2ccccn2)cnn1-c1ccccc1` (stereo not drawn) the outcome was “inactive”.
With `COC(=O)CCCC[C@@H]1SC[C@@H](NC(=O)OC)[C@@H]1NC(=O)OC` the outcome was “inactive”.
For `CN=C1S/C(=C\c2ccc(O)c(Br)c2)C(=O)N1C`, the outcome was “inactive”.
With `C#CCN(C[C@@H]1[C@@H](OC(=O)NCC2CCCCC2)[C@@H](OC(=O)NCC2CCCCC2)Cn2c(=O)ccc(=O)n21)S(=O)(=O)c1ccc(C)cc1` the outcome was “inactive”.
With `O=C(NOCc1ccccc1)c1ccc(Cl)cc1Cl` the outcome was “inactive”.
In the case of `S=C(NCC1CCCCC1)Nc1ccc(Oc2ccccc2)cc1`, the outcome is reported as “inactive”.
For `CCN(CC(=O)NCc1ccc(F)cc1)CC(=O)Nc1cc(S(=O)(=O)N(C)C)ccc1C`, the outcome was “inactive”.
In the case of `COc1ccc(C(=O)CN(CCC(=O)O)S(=O)(=O)c2ccc([N+](=O)[O-])cc2)cc1`, the outcome is reported as “inactive”.
With `O=C(Nc1ccc(N2CCOCC2)cc1)c1cn2ccccc2n1` the outcome was “inactive”.
In the case of `Cc1sc2ncnc(N3CCC(C(=O)Nc4ccccc4C(C)(C)C)CC3)c2c1C`, the outcome is reported as “inactive”.
With `C=CCn1c(O)c(N=NC(=S)Nc2ccccc2C)c2cc(S(=O)(=O)N3CCOCC3)ccc21` the outcome was “inactive”.
For `Cc1cccc(NC(=S)N=Nc2c(O)n(C)c3ccc(S(=O)(=O)N4CCOCC4)cc23)c1`, the outcome was “inactive”.
In the case of `CN1C(=O)C(CC(=O)NC2CCCCC2)SC1=Nc1ccccc1` (stereo not drawn), the outcome is reported as “inactive”.
In the case of `COc1ccc(-c2ccc3c(c2)S(=O)(=O)c2cccc(C(=O)NCc4cc(C)oc4C(F)(F)F)c2C3=O)cc1OC`, the outcome is reported as “inactive”.
With `Cc1ccc(C(=O)Nc2cccc(C(F)(F)F)c2)cc1NC(=O)c1ccno1` the outcome was “inactive”.
For `COc1cccc(C(=O)Nc2nc3ccccc3[nH]2)c1`, the outcome was “inactive”.
With `CCOc1ccc(/C=N/Nc2cc(N3CCOCC3)ncn2)c(O)c1` the outcome was “inactive”.
